{"source": "the supplement of paper PMC3842684", "data": [{"tested_on": "P. falciparum NF54-pfs16-GFP early (I-III) stage gametocytes", "experiment": "relative % inhibition of viable gametocyte number; higher = more gametocytocidal", "details": "0.5 µM; stage: early (I-III) gametocyte; incubation 72 h", "how_it_was_run": "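NF54 pfs16-GFP gametocytes, magnet-isolated at early (I/IIa, day 2) or late (day 8) stage, were plated at 10% parasitaemia, 0.1% haematocrit in 384-well poly-D-lysine imaging plates with compound in duplicate at 5 or 0.5 µM. Plates were incubated 72 h at 37°C, 5% CO2, 5% O2, then overnight with MitoTracker Red. Confocal imaging counted elongated GFP objects with MitoTracker signal above cut-off as viable gametocytes. Relative inhibition was normalised to in-plate vehicle and positive-control wells.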", "units": {"relative % inhibition": "%"}, "values": [{"smiles": "c1ccc(C2=Nc3ccccc3N=C(c3ccccc3)c3ccccc32)cc1", "relative % inhibition": 35.8}, {"smiles": "CC(C)OCc1cc(CN2CCN(c3cccc(Cl)c3)CC2)c(O)c2ncccc12", "relative % inhibition": 10.9}, {"smiles": "COc1ccc2nc(C)cc(Nc3ccccc3O)c2c1", "relative % inhibition": 6.33}, {"smiles": "CCOC(=O)c1cnc2ccc(OC)cc2c1NCc1ccccc1", "relative % inhibition": 26.4}, {"smiles": "CCc1ccc(Nc2cc(C)nc3nc(C)nn23)cc1", "relative % inhibition": -3.8}, {"smiles": "CCn1nc(-c2ccc(C(=O)OC)cc2)nc2c(=O)n(C)c(=O)nc1-2", "relative % inhibition": 18.4}, {"smiles": "Brc1ccc(Nc2nc3ccccc3nc2Nc2ccc(Br)cc2)cc1", "relative % inhibition": 38.5}, {"smiles": "CC(C)CNC(=O)c1c(N)n(CCc2ccccc2F)c2nc3ccccc3nc12", "relative % inhibition": -1.27}, {"smiles": "CC1=C(CC(=O)c2cccc([N+](=O)[O-])c2)C(=O)c2ccccc2C1=O", "relative % inhibition": 48}, {"smiles": "COc1cccc(C(=O)NC(c2ccc(C)cc2)c2cc(Cl)c3cccnc3c2O)c1", "note": "(configuration not stated)", "relative % inhibition": 12.4}, {"smiles": "COc1cccc(Nc2nc(NCCO)c3ccccc3n2)c1", "relative % inhibition": 0}, {"smiles": "CCOc1ccc(C=Cc2nc(=O)c3ccccc3o2)cc1", "relative % inhibition": 4.08}, {"smiles": "CCC(C)NCC(O)(c1ccc(Cl)cc1)c1ccc(Cl)cc1", "note": "(configuration not stated)", "relative % inhibition": 16.2}, {"smiles": "COc1ccc(OC)c(C2C3=C(CC(C)(C)CC3=O)N(c3ccc(Cl)c(Cl)c3)C3=C2C(=O)CC(C)(C)C3)c1", "relative % inhibition": 13.6}, {"smiles": "O=C(Nc1cccc(C(F)(F)F)c1)c1cc(Cl)ccc1O", "relative % inhibition": -0.916}, {"smiles": "CN(C)c1ccc(C(O)(c2ccc(N(C)C)cc2)c2ccc(N(C)C)cc2)cc1", "relative % inhibition": 81.4}, {"smiles": "Nc1ccc(-c2nc3cc(Cc4ccc5[nH]c(-c6ccc(N)cc6)nc5c4)ccc3[nH]2)cc1", "relative % inhibition": 14.7}]}]}
